# Data as given in ChEMBL document CHEMBL4513216, “Probing the Open Global Health Chemical Diversity Library for Multistage-Active Starting Points for Next-Generation Antimalarials” (ACS Infect Dis, 2020).
# Hit rate of the full screen: of about 68,000 compounds, about 2,700 (4%) showed an effect of 50% or more. The list comes from a sample in which strong results are over-represented; it also holds similar structures and randomly drawn compounds.
# System: Plasmodium berghei
# Assay: Screen against P. berghei liver stage (PbLuc), transformed with Luciferase, at 2uM
# Type: functional, HepG2
# Settings: tested at 2 uM
row,Structure (SMILES),INHIBITION
1,O=C(Cc1ccccc1F)N1CCN(C(=O)c2ccoc2)CC1,-24.79%
2,CC(C)(C)c1ccc2c(c1)CCN2C(=O)c1ccc(=O)[nH]n1,-6.69%
3,CC(C)C1CN(c2cccc(C#N)n2)CCCN1Cc1ccc(F)cc1 (stereo not drawn),8.26%
4,CNC(=O)CC1CC2(CCN(c3ncccn3)CC2)c2ccccc21 (stereo not drawn),2.87%
5,CN(Cc1ccccc1O)C(=O)NC1CCCN(c2ncccn2)C1 (stereo not drawn),-12.48%
6,COc1ccccc1CCc1nc(CC2CCN(C)CC2)no1,34.46%
7,CC(C)COC(=O)N1CCCN(C(C)c2nc(C(C)C)no2)CC1 (stereo not drawn),4.49%
8,Cn1cc(N2CCN(c3ccc(C#N)c(Cl)c3)CC2=O)cn1,52.3%
9,Cc1nc2ccccc2n1CCNCc1cccc(C#N)c1,-5.59%
10,Cc1cc(CN2CCN(C(=O)NCc3ccco3)CC2)no1,-24.5%
11,CCc1oc(C(=O)NC(C)Cc2cnccn2)cc1CN1CCCC1 (stereo not drawn),12.11%
12,Cn1nc(C(=O)N2CCOCC2)cc1C(=O)Nc1c(Cl)cccc1Cl,13.45%
13,Cn1cc(S(=O)(=O)NCc2ccsc2)cn1,-18.65%
14,COC1CCN(CCNC(=O)NC(C)c2ccc(F)c(F)c2)CC1 (stereo not drawn),54.29%
15,O=C(Cc1cnc(-c2c(Cl)cccc2Cl)s1)N1CCC2(CC1)OCCO2,-6.29%
16,COc1ccc([C@@H]2CN(Cc3ccncc3)C[C@H]2c2cc[nH]n2)cc1,-128.75%
17,COc1cc(C(=O)N2CCC(c3n[nH]c(C4CC4)n3)CC2)ccc1C,10.5%
18,Cc1nc(C(C)C)sc1C(=O)NS(=O)(=O)c1ccc(C#N)cc1,36.12%
19,CNC(=O)[C@@H]1C[C@H](N)CN1S(=O)(=O)c1cc(Cl)cc(Cl)c1O,92.61%
20,COc1cc(NC(=O)c2ccccc2F)c(C(=O)N(C)C)cc1OC,5.52%
21,CCOc1cccc(C(C)NC(=O)N2CCC3(CC2)OCCO3)c1 (stereo not drawn),58.01%
22,CCOc1cc(C)ccc1NC(=O)N(C)Cc1cnn(C)c1,17.39%
23,COc1ccccc1OCCC(=O)NCc1ncc(C)c(OC)c1C,40.51%
24,O=C(Cn1cccnc1=O)NCCc1ccc2c(c1)OCCO2,0.9%
25,Cc1nc(O)c2nnn(C[C@H]3CCCN3C(=O)CCC3CCCC3)c2n1,6.57%
26,Cc1ccc(NC2CCN(C(=O)CCc3nccs3)CC2)nn1,3.06%
27,NC(=O)c1cc2c(nc1Oc1ccc(CN3CCCC3)cc1F)CCC2,12.21%

row,Structure (SMILES),INHIBITION
1,CN(c1ccc(C(=O)NCCN2CCOCC2)c(Cl)c1)S(C)(=O)=O,2.31%
2,CCOc1ccccc1NC(=O)CN(C)Cc1ccccc1Cl,55.73%
3,CCn1cncc1-c1nc2c([nH]1)CC(C)(C)CNC2=O,50.61%
4,Cc1ncc(CN(C)C(=O)Nc2cccc(CN3CCOC3=O)c2)s1,56.2%
5,COc1ccc(CNC(=O)N2CCCC(Nc3ccccc3)C2)cn1 (stereo not drawn),17.48%
6,COC1CCN(C(=O)CC2CCCC2)CC(=O)N(C)c2ccccc21 (stereo not drawn),8.41%
7,CCOCCN1CCN(C=C2NN=C(c3occc3C)O2)CC1CC (stereo not drawn),24.82%
8,CS(=O)(=O)c1cccc(C(=O)NCc2nc3cc(F)ccc3[nH]2)c1,30.57%
9,Cc1ccc(CCNC(=O)Cn2nc(C)n(Cc3ccccc3)c2=O)s1,-8.8%
10,CCCN(CC(=O)N(C)C)C(=O)c1ccc(-c2nc(C)cs2)cc1,-0.15%
11,COc1ccccc1CN(Cc1cccnc1)Cc1c[nH]c(C)n1,55.29%
12,O=C(Cc1cnc(-c2c(Cl)cccc2Cl)s1)N1CCOCC1,56.75%
13,CN1CCCC1c1cccc(Cc2ccc(F)cc2)n1 (stereo not drawn),16.32%
14,O=C(c1cccnc1)N1CCCC1c1cc[nH]n1 (stereo not drawn),40.31%
15,CC(C)COCc1cncc2c1CCN(Cc1cnn(C)c1)C2,-40.42%
16,COCc1cnc2n1CCN(C(=O)c1cc3ccccc3o1)C2C (stereo not drawn),-29.49%
17,Cc1cnc(-c2nc(C3CCN(Cc4ccccc4O)CC3)no2)cn1,-10.49%
18,CC(NC(=O)N1CCN(c2ccccc2)CC1)c1nncn1C (stereo not drawn),50.72%
19,CC(C)(NCC(=O)NCCC#N)c1ccc2c(c1)OCCO2,-9.66%
20,CC(=O)N(Cc1ncc(C)o1)C1CCN(Cc2ccncc2Cl)C1 (stereo not drawn),53.72%
21,c1ccc2oc(CN3CCCC3c3noc(C4CC4)n3)nc2c1 (stereo not drawn),63.68%
22,Cc1nc(-c2ccccc2)cc2nn(CC(N)=O)c(=O)n12,20.88%
23,O=C(CC1CCC1)N1CCCC(CO)(CC2CC2)C1 (stereo not drawn),-12.89%
24,O=C(NCC1CCCOC1)c1ccc(-c2ccccc2)[nH]c1=O (stereo not drawn),4.96%
25,CCN(CC)c1ncc2c(c1C(=O)O)CCN(C1CCOC1)C2 (stereo not drawn),24.51%
26,CN(CCn1nc2ccccn2c1=O)CC(=O)N1CCCC1,17.19%
